Source: PubChem BioAssay (Emory University Molecular Libraries Screening Center)
14-3-3 PPI: modulators of 14-3-3 gamma protein binding, primary screen, biochemical, fluorescence polarization; inhibition, % at 40 µM; FP, 14-3-3gamma / TMR-pS259-Raf peptide binding; AID 422, 2006; 14-3-3 protein gamma (Homo sapiens), P61981; 160,000 tested, 0.19% active; in the data active = inhibition above about 30%
Target sequence (P61981 whole entry, looked up): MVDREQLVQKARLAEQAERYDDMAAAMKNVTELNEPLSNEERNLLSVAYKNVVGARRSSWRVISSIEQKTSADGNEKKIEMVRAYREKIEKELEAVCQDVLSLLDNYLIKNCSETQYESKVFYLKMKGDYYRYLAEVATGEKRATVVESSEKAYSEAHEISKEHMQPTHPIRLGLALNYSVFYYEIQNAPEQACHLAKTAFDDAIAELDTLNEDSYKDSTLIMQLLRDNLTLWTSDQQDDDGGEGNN
Of the large screens only hits and unclear results are named; the others gave an inactive call. Shown is part of a subset that was picked to be rich in hits.

O=C(C1CCC1)N1CCc2cc(S(=O)(=O)NCCCN3CCN(c4ccccc4F)CC3)ccc21	14-3-3 PPI 31
CCc1ccc(C2=CC(c3cccc(C)c3)n3nnnc3N2)cc1 (stereo unspecified)	none
CSc1ccc(CN2CCN(Cc3ccccn3)CC2)cc1	none
C=CCOC(=O)C1=C(C)Nc2ncnn2C1c1cccc(Br)c1 (stereo unspecified)	none
COC(=O)CCn1cc(F)c(N)nc1=O	none
CCOC(=O)c1cc2c(nc1C)-c1ccccc1C2=Nc1cccc2ccccc12	none
COc1ccccc1Nc1nc(C)cc(C)c1C#N	none
CC(=O)Nc1ccc(NC2=CC(=NS(=O)(=O)c3cccs3)c3ccccc3C2=O)cc1	none
COC(=O)C(O)(c1ccc(O)cc1)C(F)(F)F (stereo unspecified)	none
CCOC(=O)c1sc(C)c2c1NC(c1ccccc1)NC2=O (stereo unspecified)	none
O=C1CCCC2=C1C1(O)C(=O)c3ccccc3C1(O)O2 (stereo unspecified)	14-3-3 PPI 56
CCN1C2=C(C(=O)CC(C)(C)C2)C(c2ccc(O)cc2)C2=C1CC(C)(C)CC2=O	14-3-3 PPI 102
CC1=C(C(=O)OCc2ccccc2)C(c2ccc(C)s2)NC(=O)N1 (stereo unspecified)	none
CCOC(=O)c1ccc2ncc(C(=O)OCC)c(Nc3ccc(OC)cc3)c2c1	none
Cc1cccc(C(=O)Nc2ccc(O)cc2)c1	none
COc1ccccc1NC1=C(Cl)C(=O)N(c2ccccc2N2C(=O)C(Cl)=C(Nc3ccccc3OC)C2=O)C1=O	none
CCCOc1ccc(C=Nc2ccc(C)cc2C)cc1OC	none
O=[N+]([O-])c1cccc(NCc2cccs2)c1	none
COc1ccc(S(=O)(=O)Nc2cc(C(C)C)c(O)c(S(=O)(=O)c3ccc(OC)cc3)c2C)cc1	none
CCN(CC)C(=O)Cn1c(=O)n(-c2ccccc2)c(=O)c2c3c(sc21)CCCC3	none
COc1ccc(-c2nc(SCc3ccc([N+](=O)[O-])cc3)c3c(=O)n(C)c(=O)n(C)c3n2)cc1	none
CC(=O)Nc1ccc(Nc2ccccc2)c2c1C(=O)c1ccccc1C2=O	none
COc1cc(NCCCC(C)N)c2ncccc2c1 (stereo unspecified)	14-3-3 PPI 70
COc1cccc(Oc2coc3c(CN4CCOCC4)c(O)ccc3c2=O)c1	none
CC(C)(C)C1=Nn2c(nnc2-c2ccc(Br)cc2)SC1	none
N#CC1=C(N)OC2=C(C(=O)CCC2)[C@]12C(=O)N(CC(N)=O)c1ccccc12	none
COc1ccc(-c2nn(-c3ccccc3)cc2C2NC(=O)NC(C)=C2C(=O)OC(C)C)cc1 (stereo unspecified)	none
O=C(O)C1Cc2c([nH]c3ccccc23)C(c2ccccc2)N1 (stereo unspecified)	none
Cc1cccc(N(CC(=O)NC2CCCCC2)S(=O)(=O)c2ccccc2)c1C	14-3-3 PPI 38
NS(=O)(=O)c1ccc(NC(=O)Nc2cccc(Cl)c2)cc1	none
O=C(Nc1nnc(-c2cccc([N+](=O)[O-])c2)s1)c1cccc(F)c1	none
Nc1c2c3c(c(Cl)ccc3[nH]c1=O)C(=O)c1ccccc1-2	none
Cc1ccc(S(=O)(=O)CCC(=O)Nc2c(C)cccc2C)cc1	none
CCOC(=O)Cn1cc(C(=O)C2CC2)c2ccccc21	none
O=[N+]([O-])c1cccc(CSc2nnc(-c3cccc(F)c3)n2-c2ccccc2)c1	none
COc1cccc(CNC(=O)C2CCC(Cn3c(=S)[nH]c4ccsc4c3=O)CC2)c1 (stereo unspecified)	none
CCCn1cnc2sc(C(=O)Nc3cc([N+](=O)[O-])ccc3OC)c(C)c2c1=O	none
Cc1ccc(-n2nc3c(c2NC(=O)c2cccc(C)c2)CS(=O)(=O)C3)cc1	none
Cc1nnc(N2C(=O)C(O)=C(C(=O)c3cccs3)C2c2cccc(Oc3ccccc3)c2)s1 (stereo unspecified)	none
COc1ccc(N2C(=O)c3ccc(Oc4ccc([N+](=O)[O-])cc4)cc3C2=O)cc1OC	none
CNc1ccc2nc3ccccc3[n+](CCO)c2c1	14-3-3 PPI 67
O=C(Cn1cc(C(=O)C(F)(F)F)c2ccccc21)NCc1cccs1	none
Clc1ccccc1C1C=C(c2cccs2)Nc2nnnn21 (stereo unspecified)	none
CCOc1ccc(NC(=O)c2cc(-c3cccs3)nc3ccccc23)cc1	none
N#CC(C#N)C(C#N)(C#N)C1CCCCC1=O (stereo unspecified)	14-3-3 PPI 142
Cc1ccc(-n2c(=O)[nH]cc(C(=O)Nc3ccc4c(c3)OCCO4)c2=O)cc1	none
CN1CCN(C(=O)c2cc(-c3ccc4c(c3)OCO4)on2)CC1	none
COc1cccc(C2C(C(=O)Nc3ccc(F)cc3)=C(C)NC3=C2C(=O)CC(C)(C)C3)c1OC (stereo unspecified)	none
CCOc1ccc(-c2nc3cc(N=Cc4c(O)ccc5ccccc45)ccc3o2)cc1	none
Cc1ccc2cc3cc(C(=O)NC4CC4)oc3nc2c1	14-3-3 PPI 36
O=C(Nc1cc(C(=O)Nc2ccc(S(=O)(=O)O)cc2S(=O)(=O)O)cc(C(=O)Nc2ccc(S(=O)(=O)O)cc2S(=O)(=O)O)c1)Nc1cc(C(=O)Nc2ccc(S(=O)(=O)O)cc2S(=O)(=O)O)cc(C(=O)Nc2ccc(S(=O)(=O)O)cc2S(=O)(=O)O)c1	14-3-3 PPI 32
Cc1cc(NS(=O)(=O)c2ccc(NC(=O)CCN3C(=O)c4ccccc4C3=O)cc2)no1	none
O=C(NCc1ccccn1)c1cc(Nc2cccc(C(F)(F)F)c2)nc2ccccc12	14-3-3 PPI 152
O=C(NCCN1CCOCC1)c1cccn2c(=O)c3cc4ccccc4cc3nc12	none
O=[N+]([O-])c1cc(Cc2ccccc2Cl)cc(C=Nc2ccc(N3CCOCC3)cc2)c1O	none
O=C(O)C1Cc2c([nH]c3ccccc23)C(c2ccccc2[N+](=O)[O-])N1 (stereo unspecified)	14-3-3 PPI 53
Cc1cccc(NC(=O)Cn2cnc3sc(C)c(C)c3c2=O)c1	none
COc1ccccc1-n1nc(C(=O)N2CCCCCC2)c2ccccc2c1=O	none
Cc1cccc(C2Nc3ccccc3-c3nnc(SCc4ccccc4F)nc3O2)n1 (stereo unspecified)	none
COc1ccc(OC)c(NC(=O)COc2ccccc2C(C)C)c1	none
Cc1ccc(CCNS(=O)(=O)c2ccc3c(c2)CCN3C(=O)C2CCC2)cc1	none
O=C(NCCc1ccccc1)c1cccn2c(=O)c3cc(Cl)ccc3nc12	none
Cc1cccc(N(CC(=O)NC2CC3CCC2C3)S(=O)(=O)c2ccccc2)c1C (stereo unspecified)	none
CCOc1ccc(/C(O)=C2\C(=O)C(=O)N(Cc3cccnc3)C2c2ccccc2F)cc1 (stereo unspecified)	none
Cc1cccc(C(=O)Nc2cccc(NC(=O)c3cccc(C)c3)c2)c1	14-3-3 PPI 45
COc1cc(NS(=O)(=O)c2ccc(C)cc2)c2ncccc2c1	none
COc1cccc2c1OC1(C)C(C(=O)N(C)C)C2NC(=S)N1c1cccc(Br)c1 (stereo unspecified)	none
Cc1cc(NS(=O)(=O)c2ccc(NC(=O)CCC(=O)O)cc2)no1	14-3-3 PPI 37
Oc1ccc(-c2ccc(N=Cc3ccc(Cl)cc3)cc2)cc1	none
Cc1cc2cc(CCNC(=O)c3cc4ccccc4oc3=O)c(=O)[nH]c2cc1C	none
COc1ccc(C2C(C(C)=O)=C(O)C(=O)N2Cc2cccnc2)cc1OC (stereo unspecified)	none
